Bioassay records from PubChem BioAssay.
Only a selection was taken, and hits are over-represented in it overall.
Pf Dd2 inh – Plasmodium falciparum Dd2 growth inhibition | P. falciparum Dd2 growth, SYBR Green, 72 h | Potency, µM (series often up to 28.9 µM), most hits filed as inhibitors | actives 4.3% (n = 120,000) | AID 1347417; active = well fitted inhibition curve with a large enough effect; also: nearly all actives have a fitted effect of over 65% in size
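Infected erythrocytes (Dd2, 0.3% parasitemia, 2.5% hematocrit final) are added to compound in RPMI-1640/Albumax II medium, grown 72 h at 37C in low oxygen, then lysed with saponin/Triton-X containing SYBR Green and read by fluorescence.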
Numbers stand for hits; 0 = inactive; [ ] = dose if it differs, or a comment.

SMILES	Pf Dd2 inh
CCc1ccc2oc(C(=O)NCC(c3ccc(Cl)cc3)N3CCOCC3)c(C)c2c1 (stereo not drawn)	11µM
CCOC(=O)c1c(C)[nH]c(C)c1S(=O)(=O)N1CCC(C(=O)N2CCN(c3cc(C)ccc3C)CC2)CC1	0
C=CCNC(=O)CCc1c(C)nn(-c2ccccc2)c1Oc1ccccc1	0
CN(Cc1cccn1C)Cc1cccn1C	0
COc1ccc(CCNC(=O)c2ccc3c(Cl)c4c(nc3c2)CCCC4)c(OC)c1	0
COc1cccc2c1Oc1nc(-c3ccccc3)nc(SCC(=O)N3CCCCC3)c1C2	0
COC(=O)NC(C)C(=O)N1Cc2cnc(Cc3ccc(OC)cc3)nc2C1 (stereo not drawn)	0
COCc1nc(NCCCc2c(C)noc2C)cc(C2CC(N)C2)n1 (stereo not drawn)	0
COc1ccc(OC)c(NC(=O)Cn2c(C)cc3nc4n(c(=O)c32)CCCCC4)c1	0
Cc1ccc(S(=O)(=O)c2nc(-c3ccco3)oc2SCC(C)C)cc1	0
Cc1noc(CN2CCc3nc(-c4ccc(F)cc4F)[nH]c3C2)n1	0
CN1CCN(C(=O)c2ccc3c(c2)N(Cc2ccc(C(F)(F)F)cc2)C(=O)c2ccccc2S3)CC1	0.4µM
COc1ccc(-c2noc(C(=O)O)c2[C@@H](C)NC(=O)c2cccnc2)cc1	0
CC1=C[C@@H](CNS(=O)(=O)c2cccc(C#N)c2)[C@H](C(C)C)C[C@H]1CC(=O)NCc1cccnc1	0
COc1ccc(NC(=O)c2cc3sc(C)c(CN4CCCCC4)c3[nH]2)cc1OC	2.2µM
N#Cc1ccc(CN2CCC(N3CCNC3=O)CC2)cc1	0
CCCOCCNC(=O)c1c(C)noc1-c1cccc(F)c1	0
O=C(c1cccc(F)c1)N1CCC(n2cnnc2-c2ccccc2)CC1	0
CCc1noc([C@@H]2CC(F)(F)CN2C(=O)c2ccn(CC)n2)n1	0
CC(C)C(=O)N1CCCCCCNC(=O)[C@@H]2C[C@@H](C(=O)N3CCN(c4ccccn4)CC3)C[C@@H]21	0
COc1ccc(-c2nn(-c3ccccc3C)cc2CN(C)Cc2cn(C)nc2C)cc1F	0
Cc1nn2c(c1-c1cccnc1N1CCOCC1)N(CC1CC1)CCC2	0
Cc1ccc(NC(=O)N2CCCC(c3noc(COc4ccccc4F)n3)C2)c(C)c1 (stereo not drawn)	0
Cc1cc(O)c(CN2CCN(c3ccc(F)cc3)CC2)c2oc(=O)cc(C)c12	11µM
N=c1n(CCN2CCCCC2)c2ccccc2n1CC(O)COc1ccc(Cl)cc1Cl (stereo not drawn)	1µM
SMILES	Pf Dd2 inh
CN1CCC(N2CC[C@H](c3nc4ccc(C#N)cc4[nH]3)C2)CC1	0
C[C@H]1[C@@H]2[C@@H](O)[C@H]([C@H](C)C(=O)N3CCCCC3)CC[C@@]2(C)CC[C@@H]1NC(=O)c1cncnc1	0
CC(=O)Nc1ccccc1-c1c(C)nn2c1N(Cc1ccccc1)CCC2	0
FC(F)(F)CN1C2CCC1CN(c1cnc3ccccc3c1)C2	0
Cc1cc(C)c(NC(=O)CSC2=Nc3ccccc3C3=NC(CC(=O)NCc4cccs4)C(=O)N23)c(C)c1 (stereo not drawn)	12.6µM
COc1ccc(C2Cn3nnc(C(=O)N4CCC(C(=O)NC5CCC(C)CC5)CC4)c3CO2)cc1 (stereo not drawn)	0
Cc1nn(-c2ccc(F)cc2)c(Oc2ccc(F)cc2F)c1CCC(=O)N(C)C(C)C	0
Cc1cccc(N(C)C(=O)Cn2nc3n(c2=O)CCCC3)c1	0
CC(=O)c1cccc(N2C(=O)[C@@H]3[C@@H](CCN3C(=O)C(C)(C)C)N(Cc3cccc(F)c3)C2=O)c1	0
CCOc1ccc(C2Cn3nnc(-c4nc(-c5cccnc5)no4)c3CO2)cc1 (stereo not drawn)	0
CCn1cc(C(=O)N2CCN(c3ccc(C)cc3)C(C)C2)c(=O)c2cc(S(=O)(=O)N3CCCC3)ccc21 (stereo not drawn)	0
CCOC(=O)c1cc(-c2ccccc2)n(CCC(=O)Nc2cc(OCC)ccc2OCC)c1C	0
CCOc1ccc(-c2cnc(-c3cnc(CC)nc3)[nH]2)cc1OCC	10µM
CN(CCc1ccccn1)C(=O)CCC[C@@H]1[C@H]2CCCN3CCC[C@@H](CN1C(=O)c1ccccc1)[C@@H]23	0
Cn1cccc1C(=O)N1CCCN(S(=O)(=O)c2ccccc2)CCC(=O)NCC1	0
O=C(COc1ccc(Cl)cc1)Nc1ccc(-c2nnc3n2CCCC3)cc1	0
COc1ccc(C(=O)N[C@@H]2C=C[C@@H](c3c(C)nn(-c4ccccc4)c3C)C2)cc1	0
CCOc1ccc(C2c3c(-c4ccc(C)cc4)n[nH]c3C(=O)N2c2ccc(Cl)cc2)cc1 (stereo not drawn)	10µM
Cc1ccc(Nc2nc(C(N)=O)c(NC(=O)c3ccccc3Br)s2)cc1	10µM
CC(C)c1noc([C@@H]2C[C@H]3C(=O)NCCCCCCN(C(=O)c4ccco4)[C@H]3C2)n1	0
O=C(NC[C@H]1OC[C@@H](NCc2ccc(F)cc2)[C@@H]1O)c1ccncc1	0
Cc1cccc(N2CCN(C(=O)C3CCCN(S(=O)(=O)c4ccc5c(c4)oc(=O)n5C)C3)CC2)c1C (stereo not drawn)	11µM
COC(=O)Cc1c(C)c2ccc3c(c2oc1=O)CN(Cc1ccc(C)cc1)CO3	11µM
